“And” between values parts separate entries of the source, which are not always exact repeats. Equal values may be shown once. Among all 38,000 compounds or so, about 1,200 (3.2%) showed an effect of 50% or more. The median lay at about -58%. This excerpt belongs to a sample that is enriched for strong results.
Tested on: Plasmodium falciparum
Assay: Calibr Malaria Delayed Death Assay SOP
Assay type: functional, organism-based
Set-up: scale not given: in the data most compounds retested in dose-response had high values
Conditions: concentration 4.99e-06 (unit not given; other assays of the set use mol/L)

Compound	Percent Effect	Percent Effect (4.99 µM)
O=C(O)C(F)(F)F.O=C(O)C(F)(F)F.O=C(O)C(F)(F)F.c1ccc(CN2CCC3(CC2)CCN(Cc2cccs2)C3)nc1	53.66%	
O=C(c1cccc(F)c1)N1CC[C@@H]2CN(c3ncccn3)CCO[C@@H]2C1	-63.21%	
Cc1cnc(N2C[C@H]3CCN(CC4CC4)C[C@H]3C2)nc1.O=C(O)C(F)(F)F	63.65%	
CC1(c2ccccc2)CCC(=O)N(CCN2CCOCC2)C1 (stereo not drawn)	-51.4%	
CSCCC(=O)NCc1cc2n(n1)CCCN(C1CCCCC1)C2	-96.84%	
O=C(O)C(F)(F)F.O=C(O)C(F)(F)F.c1ccc(CN2CCCC3(CCN(CC4CCCO4)CC3)C2)nc1 (stereo not drawn)	10.98%	
Cc1cc(N(C)CCCn2cccn2)nc(N)n1	23.74%	
Cc1cccc(N2CCC3(CCN(Cc4ccccn4)CC3)CC2)n1.O=C(O)C(F)(F)F.O=C(O)C(F)(F)F	62.64%	
O=C(O)C(F)(F)F.c1cnc(N2CCCC3(CCN(CC4CCC4)C3)C2)nc1 (stereo not drawn)	51.49%	
CC(C)NC(=O)N1CCC2(CC(=O)N(c3cccc(F)c3)C2)C1 (stereo not drawn)	-10.77%	
COCCn1cncc1CN1CCCC(C)(c2ccccc2)C1 (stereo not drawn)	61.23%	
O=C(O)C(F)(F)F.O=C(O)C(F)(F)F.O=S(=O)(C1CC1)N1CCC2(CCCN(Cc3ccccn3)C2)C1 (stereo not drawn)	8.867%	
Cc1cc(NC(=O)CN2CCCCC2Cn2nc(C)nc2C)on1 (stereo not drawn)	-33.53%	
CCN(Cc1cccc2c1OCO2)C(=O)NC1CC1	-37.14%	
COCCN1CCCC12CCN(Cc1cncn1C)CC2.O=C(O)C(F)(F)F.O=C(O)C(F)(F)F	-15.64%	
COc1ccc(OCCN(C)CCCn2cnc3c(N)ncnc32)cc1	-97.62%	
Cc1ccc(C(=O)N2C[C@@H]3CCCO[C@@H]3[C@H](N(C)Cc3ccco3)C2)o1.O=C(O)C(F)(F)F	-32.67%	
Cc1cc(C(=O)NCc2cccnc2N2CCCC(O)C2)c(C)o1 (stereo not drawn)	-87.63%	
CCNC(=O)c1c2c(N3CCN(C)CC3)ncnc2n2ccccc12	-74.14%	
O=C(O)C(F)(F)F.c1cnc(N2CCC3(CN(CC4CCOC4)C3)C2)nc1 (stereo not drawn)	-18.8%	
O=C(O)C(F)(F)F.O=C(O)C(F)(F)F.O=C1N(Cc2cccnc2)CCC12CCCN(c1ncccn1)C2 (stereo not drawn)	-131.5%	
CC(C)OCCCNC(=O)CN1C=Nc2ccccc2S1(=O)=O	-92.03%	
Cn1cnc2c(N3CCCC3)nc(C3CCN(CC4CC4)CC3)cc21.O=C(O)C(F)(F)F.O=C(O)C(F)(F)F	68.79%	
COC[C@@]12CCC[C@@H]1CN(C(=O)CN(C)C)C2.O=C(O)C(F)(F)F	-5.547%	

Compound	Percent Effect	Percent Effect (4.99 µM)
CCCN(CCn1c(=O)oc2ccccc21)CC1CC1	13.79%	
COCCn1cncc1CN1CCC(C(C)=O)(c2ccccc2)CC1	-24.83%	
CN(C(=O)Nc1nncs1)C1CCN(c2ccccc2Cl)C1=O (stereo not drawn)	-21.66%	
CCCN1CCC(CNC(=O)C2(c3cccc(C)c3)CC2)C1 (stereo not drawn)	-64.24%	
CCN1CCC(CNC(=O)C2(c3ccc(F)cc3)CC2)C1 (stereo not drawn)	28.54%	
O=C(O)C(F)(F)F.c1cnc(N2C[C@H]3CCN(CC4CC4)C[C@H]3C2)cn1	16.16%	
COc1cccc2ccn(CC(=O)NC(C)C)c12	-78.35%	
CCCN1CCC(CNC(=O)C2(c3ccccc3)CCC2)C1 (stereo not drawn)	65.3%	
O=C(CCc1ccco1)N1CCCN(Cc2cscn2)CC1	-137.4%	
O=C(C1CCCN(Cc2ccccc2)C1)N1CCc2sccc2C1 (stereo not drawn)	11.44%	
CC1(c2ccccc2)CCCN(C(=O)c2ccn3nnnc3c2)C1 (stereo not drawn)	-91.8%	
Cl.Cl.Cn1cnc2c(N3CCCC3)nc(C3CCNCC3)cc21	-34.14%	
CC1(c2ccccc2)CCCN(Cc2cncn2C2CCCC2)C1 (stereo not drawn)	90.6%	
CS(=O)(=O)N1CCC2(CCN(C(=O)c3cccnc3)CC2)C1.O=C(O)C(F)(F)F	-35.24%	
Cc1noc(C)c1CN1CC[C@H]2OCC[C@@]2(C(=O)N2CCOCC2)C1.O=C(O)C(F)(F)F	-52.8%	
O=C(O)C(F)(F)F.O=C(O)C(F)(F)F.c1cc2nc(C3CCN(CC4CC4)CC3)nn2cc1N1CCCC1	-27.34%	
Cc1cc2c(c(-c3cncc(C(=O)N4CCCC4)n3)c1)OC(CN)C2 (stereo not drawn)	3.853%	
O=C(O)C(F)(F)F.c1cnc(N2CCC3(CCN(CC4CCOC4)CC3)C2)nc1 (stereo not drawn)	-17.94%	
Cc1cnc(N2C[C@H]3CCN(CC4CC4)C[C@@H]3C2)nc1.O=C(O)C(F)(F)F	37.51%	
CCC(=O)NC(c1ccc(C)cc1)c1cccc(S(C)(=O)=O)c1 (stereo not drawn)	-119.8%	
COc1cccc(CN(C)Cn2nc(C(C)(C)C)ccc2=O)c1	-38.19%	
CCCc1cc(=O)[nH]c(SCc2ccccn2)n1	-130.6%	
CCc1nccn1C1CCCN(C(=O)c2cncn2-c2ccccc2)C1 (stereo not drawn)		-131.8% and -127.1%
O=C(O)C(F)(F)F.c1cnc(N2CCCC3(COCCN(CC4CC4)C3)C2)nc1 (stereo not drawn)	37.44%	

Compound	Percent Effect	Percent Effect (4.99 µM)
O=C(O)C(F)(F)F.O=C(O)C(F)(F)F.c1cnc(N2CCOCC3(CCCN(CC4CCOCC4)C3)C2)nc1 (stereo not drawn)	-11.39%	
O=S(=O)(c1ccc(F)cc1F)N1CCCCC1c1nnc2n1CCCC2 (stereo not drawn)	-68.7%	
COc1ncc(CN2CCC3(CCCN(CC4CCCCC4)C3)C2)cn1 (stereo not drawn)	-65.28%	
O=C(Cn1nc(N2CCOCC2)ccc1=O)Nc1nccs1	-91.76%	
COC[C@@]12CCO[C@@H]1CCN(C(=O)Cc1cccc(F)c1)C2	-44.15%	
CS(=O)(=O)c1cncnc1C1CCCNC1.Cl (stereo not drawn)	-139%	
O=C(C1CCCN(Cc2cccnc2)C1)N1CCc2sccc2C1 (stereo not drawn)	-120.1%	
CC(=O)c1cccc(-c2c[nH]c(C)n2)c1	-59.83%	
CCN1CCO[C@@H]2CN(C(=O)NCc3ccccc3)CC[C@@H]2C1	-134.2%	
Cc1cc(C)cc(C2(C(=O)NCC3CCN(CC(F)(F)F)C3)CC2)c1 (stereo not drawn)	-75.87%	
O=C(O)C(F)(F)F.O=C(O)C(F)(F)F.c1cnc(N2CCCC3(CCN(CC4CC4)C3)C2)nc1 (stereo not drawn)	59.09%	
CC1(c2ccccc2)CCCN(Cc2cncn2C2CC2)C1 (stereo not drawn)	67%	
CN(CCc1ccccn1)C(=O)C(O)c1ccc(Br)cc1 (stereo not drawn)	-90%	
O=S(=O)(NCC(O)c1ccc2c(c1)CCO2)c1ccccc1F (stereo not drawn)	-109.3%	
O=C(CCCc1ccc(Cl)cc1)N1CCC(c2nnc[nH]2)CC1	-167.6%	
CCN(CC)C(=O)CSc1nc2c(cnn2CCO)c(=O)[nH]1	-60.63%	
O=C(O)C(F)(F)F.O=C(O)C(F)(F)F.O=C(O)C(F)(F)F.O=C(O)C(F)(F)F.c1ccc(CN2CCC3(CC2)CCN(Cc2cccnc2)C3)nc1	17.02%	
Cc1nc(CC(=O)N2CCCC(n3ccnc3C(C)C)C2)cs1 (stereo not drawn)	-131%	
COCCN1CCC(CNC(=O)C2(c3ccccc3)CCC2)C1 (stereo not drawn)	-3.533%	
O=C(Cc1ccccc1)C1CCCN(Cc2cncn2C2CCCC2)C1 (stereo not drawn)	56.54%	
CN(C)C(=O)CN1CCOCC2(CCN(c3ncc(F)cn3)CC2)C1.O=C(O)C(F)(F)F	-87.82%	
COc1ccc(F)c(-c2cc(C)nc(N)n2)c1	-22.79%	
O=C(N1CCCC1)N1CCN(Cc2cccnc2)c2ncccc2C1.O=C(O)C(F)(F)F.O=C(O)C(F)(F)F	-47.54%	
Cc1cnc(NC(=O)C(C)Oc2ccc3c(c2)OCO3)s1 (stereo not drawn)	-125.5%	

Compound	Percent Effect	Percent Effect (4.99 µM)
CCCNCc1ncc(C)c(OC)c1C	-91.87%	
Cc1ccc(N(CCC#N)C(=O)CCc2cscn2)cc1C	-62.62%	
O=C(O)C(F)(F)F.O=C(O)C(F)(F)F.c1cncc(OC[C@]23COC[C@H]2CN(C2CCOCC2)C3)c1	-14.64%	
Cc1cc2c(c(-c3c[nH]c(C)n3)c1)OC(CN)C2 (stereo not drawn)	79.27%	
COc1ccccc1OCCN(C)c1cc(C)nc(N)n1	69.29%	
CC(=O)N1CCN(C(=O)Nc2ccc(Cl)cc2)[C@H]2CS(=O)(=O)C[C@H]21	-18.79%	
Cc1cc(N(C)CC2COc3ccccc3O2)nc(N)n1 (stereo not drawn)	46.69%	
CC(NC(=O)C1CN(c2ncnc3c2nnn3C)C1)c1ccccc1 (stereo not drawn)	-135.3%	
CC(C)Cc1noc(C2CCCN(C(=O)CCc3cnn(C)c3)C2)n1 (stereo not drawn)	-27.67%	
COc1cc(N2C[C@@H]3COC[C@@H](Cc4nc(C)no4)[C@@H]3C2)ncn1	-87.35%	
Cc1ccc(N2CCC3(CCN(Cc4ccccn4)CC3)CC2)nn1	-24.83%	
O=C(O)C(F)(F)F.O=C(O)C(F)(F)F.c1cnc(N2CCC3(CCN(CC4CCCC4)CC3)C2)nc1	42.2%	
Cc1ccc(-c2nc(CCNC(=O)C3CC(=O)N(C)C3)cs2)cc1 (stereo not drawn)	-66.89%	
O=C(O)C(F)(F)F.O=C(O)C(F)(F)F.c1cnc(N2CCC3(CCN(CC4CCOCC4)CC3)C2)nc1	-33.73%	
Cc1nc(-c2cccc(C(=O)O)c2)c[nH]1	-344.9%	
O=C(O)C(F)(F)F.c1cnc(N2CCCC3(CCN(CC4CCOC4)CC3)C2)nc1 (stereo not drawn)	55.15%	
O=C(O)C(F)(F)F.O=C(O)C(F)(F)F.c1ccc(CN2CCC3(CC2)CCN(c2ccccn2)C3)nc1	-1.583%	
Cn1cc(CN2CCC3(CCCN(Cc4ccccn4)C3)CC2)cn1	-52.6%	
Cn1cc(C2CCCN2CCc2nc3ccccc3c(=O)[nH]2)cn1 (stereo not drawn)	-41.09%	
O=S(=O)(C1CC1)N1CCC2(CCCN(Cc3ccccn3)C2)CC1	-27.08%	
COc1ccc(OCCN(C)c2cc(C)nc(N)n2)cc1	62.66%	

Reference: ChEMBL document CHEMBL3988442, “University of Dundee, Small-Polar-MMV Screening Library” (2021)
